Giardia kill: Small Molecules that selectively kill Giardia lamblia: qHTS | Giardia lamblia trophozoite viability | activity change, % at 7.66 µM, hits read low | 340,000 tested, 0.15% active; in the data active = activity change below about -80%; inconclusive = between about -30% and that limit;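 note: parasites exposed to compound for two days anaerobically before the ATP read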
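Giardia lamblia trophozoites (100 cells/well) were incubated with compounds for 48 h at 37 deg C under anaerobic conditions. Viability was read as ATP content by one-step luminescence after 15-30 min at room temperature.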
DT40 TDP1 no CPT: qHTS for Inhibitors of human tyrosyl-DNA phosphodiesterase 1 (TDP1): qHTS in cells in absence of CPT | DT40 Tdp1-/- hTDP1 cells, no CPT, ATP luminescence, 48 h | Potency, µM (highest dose often 46.2 µM), most hits filed as inhibitors | AID 686978, 2013 | 420,000 tested, 15% active; note: nearly all actives have a fitted effect of over 55% in size
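Camptothecin absent (DMSO only). Human TDP1-complemented DT40 knockout cells, 400 cells/well, 37 °C for minimum 48 hr; ATP measured via CellTiter-Glo, 30 min dark incubation, luminescence.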
ELG1 repair inh: qHTS screen for small molecules that inhibit ELG1-dependent DNA repair in human embryonic kidney (HEK293T) cells expressing luciferase-tagged ELG1 | HEK293T ELG1-luciferase reporter, luminescence, 16 h; DNA damage induced by 5-fluorouridine | 330,000 tested, 2.3% active | AID 504467, 2011 | Potency, µM (series often up to 46.1 µM), usual class: inhibitors; note: nearly all actives have a fitted effect of over 55% in size
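Reporter activity after DNA damage by 5-fluorouridine is monitored. Compound-treated cells incubate 16 hr at 37 °C, then ONE-Glo is added for 30 min before luminescence reading.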
TDP1 block: qHTS Assay for Inhibitors of Tyrosyl-DNA Phosphodiesterase (TDP1) | Tyrosyl-DNA phosphodiesterase 1 (Homo sapiens), Q9NUW8 | recombinant TDP1, AlphaScreen DNA substrate cleavage | Potency, µM (top dose mostly 130 µM), most hits filed as inhibitors | 350,000 tested, 0.28% active; note: nearly all actives have a fitted effect of over 40% in size
Target sequence (Q9NUW8 whole entry, looked up): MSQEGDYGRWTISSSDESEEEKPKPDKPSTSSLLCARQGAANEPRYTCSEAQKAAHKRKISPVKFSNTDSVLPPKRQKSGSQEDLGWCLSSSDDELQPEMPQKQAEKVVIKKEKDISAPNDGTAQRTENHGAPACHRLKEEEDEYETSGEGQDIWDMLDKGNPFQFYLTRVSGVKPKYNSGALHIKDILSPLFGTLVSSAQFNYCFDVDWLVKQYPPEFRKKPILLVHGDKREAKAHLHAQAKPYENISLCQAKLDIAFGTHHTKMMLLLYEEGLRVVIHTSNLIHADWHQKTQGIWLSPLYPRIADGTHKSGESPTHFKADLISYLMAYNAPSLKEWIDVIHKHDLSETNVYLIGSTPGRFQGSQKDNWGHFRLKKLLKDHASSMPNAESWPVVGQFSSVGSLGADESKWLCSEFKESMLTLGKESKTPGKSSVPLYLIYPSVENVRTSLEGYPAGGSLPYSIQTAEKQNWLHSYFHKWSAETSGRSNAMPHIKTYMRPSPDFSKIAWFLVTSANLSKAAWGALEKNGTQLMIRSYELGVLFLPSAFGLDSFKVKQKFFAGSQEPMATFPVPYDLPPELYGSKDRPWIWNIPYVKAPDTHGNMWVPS
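Tdp1 1 nM final; 15 min RT w/ cpd; substrate 15 nM, 5 min; beads 10 ug/ml, 10 min; AlphaScreen read. Neg ctrl: no enzyme.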
DT40 TDP1 CPT: qHTS for Inhibitors of human tyrosyl-DNA phosphodiesterase 1 (TDP1): qHTS in cells in presence of CPT; chicken DT40 Tdp1-/-;hTDP1 cells + 20 nM CPT, ATP luminescence, 48 h; Potency, µM (titrated, usually from 46.2 µM), usual class: inhibitors; 420,000 tested, 12% active; AID 686979, 2013; note: nearly all actives have a fitted effect of over 55% in size
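Chicken DT40 Tdp1-/- cells complemented with human TDP1, 400 cells/well, exposed to compounds plus 20 nM camptothecin for at least 48 h at 37 C; viability read as ATP content by CellTiter-Glo luminescence.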
IL-1B inflam inh: qHTS for Inhibitors of Inflammasome Signaling: IL-1-beta AlphaLISA Primary Screen. THP-1 LPS/ATP IL-1B secretion, AlphaLISA, 16 h; stronger effect = lower value. activity change, % at 57.5 µM. 360,000 tested, 4.7% active; in the data active = activity change below about -50%; inconclusive = mostly about -30% to -49%
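THP-1 cells pretreated 1 hr with compounds (up to 57.5 uM final), then stimulated with LPS (250 ng/mL final) plus ATP (1.25 mM final); secreted IL-1B measured by AlphaLISA after 16 hr, decreased signal indicating inhibition.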
Numbers stand for hits; 0 = inactive; ? = inconclusive; - = no result shown; ! = repeats disagree; [ ] = another dose, or the depositor's remark. Most compounds without a hit are left out; they make up all but 19% or so of the library. Unless noted, calls come from the whole dose curve; as a rule, active = well fitted curve in the direction sought with a large enough effect; inconclusive = small, poorly fitted or top-dose-only effect, or another doubt; inactive = no such curve, though single readings can be large; an effect the other way counts as inactive or inconclusive.

SMILES	Giardia kill	DT40 TDP1 no CPT	ELG1 repair inh	TDP1 block	DT40 TDP1 CPT	IL-1B inflam inh
CCCCCn1c(=O)c(C(=O)Nc2cccc(C)c2)c(O)c2ccccc21	0	4.6µM	0	-	0	0
CCOC(=O)c1c(N)n(CCN2CCCCC2)c2nc3ccccc3nc12	0	0	?	0	0	-83
O=C1NC[C@H](CCCCN2C[C@@H](Cc3ccccc3)N(CC3CCCCC3)C(=O)C2=O)N(CCC2CCCCC2)C1=O	-	13µM	-	-	18µM	0
NC(=NCCc1ccc(I)cc1)SCCCc1cnc[nH]1	-	13µM	-	0	14.6µM	-
O=[N+]([O-])c1ccc(N2CCCCC2)c2ncccc12	0	?	0	0	0	0
C[C@@H](C1=C(CCN(C)C)Cc2ccccc21)c1ccccn1	-	?	-	0	?	-
O=c1c2ccccc2nc(/C=C/c2ccccc2)n1-c1ccccc1O	0	23µM	?	-	0	-
C(=NC1CCCCC1)=NC1CCCCC1	-	-	-	0	-	-
CC[N+](C)(CC)CCCCOc1ccc2c(c1)C(=O)c1cc(OCCCC[N+](C)(CC)CC)ccc1-2	0	29µM	0	0	?	0
O=C1CC(O)(CF)CCO1 (stereo not given)	-	-	-	0	-	-
O=C(Nc1ccc(Cl)cc1)C1CCN(C(=O)c2cccs2)CC1	0	?	0	0	0	0
COc1ccc(-c2ccc3c(c2)CN(CC(C)C)Cc2cnnn2-3)cc1	-	?	-	-	16.4µM	?
COP(=O)(OC)c1nc(-c2cccc3ccccc23)oc1NCCc1ccccc1	0	?	?	0	?	-95
CC(=O)Nc1cc(-c2cccc(C(=O)N(C)C)c2)cn2c(-c3cccc(C(F)(F)F)c3)cnc12	-	16µM	-	-	18µM	0
O=C(COc1ccccc1[N+](=O)[O-])N1CCN(CCc2ccncc2)CC1	-	?	-	0	0	-
C/C=C1/C[N@@+]2(C)CC[C@]34C(=C(C=O)[C@H]1C[C@H]32)Nc1ccccc14	-	0	-	0	0	-
Cc1ccc(S(=O)(=O)Oc2ccccc2C=C2C(=O)NC(=O)NC2=O)cc1	-	0	-	-	0	-54.9
COC1CCC(OC2CC(C3(C)CCC4(CC(O)C(C)C(C(C)/C=C(\C)C(=O)C(C)CC(C)C(=O)O)O4)O3)OC3(OC(C4OC(O)(CO)C(C)CC4C)CC3C)C2C)OC1C (stereo not given)	0	0.15µM	-	-	0.15µM	-54
C/C=C/C=O	-	-	-	0	-	-
O=C(O)[C@@H]1Cc2[nH]cnc2C(c2cccnc2)N1 (stereo not given in full)	-	0[9.04 µM]	-	0	0[9.04 µM]	-
O=c1c2ccccc2nc(Cc2ccccc2)n1-c1ccccc1O	0	0	0	0	0	0
CCC1(CC)C(=O)NC(=O)N(C)C1=O	-	0	-	-	0	-
Fc1ccccc1CNC1CN2CCC1CC2 (stereo not given)	0	?	0	0	?	0
Cc1cc2oc(=O)cc(-c3cc4ccccc4o3)c2cc1OC(=O)N(C)C	0	?	0	0	14.6µM	0
Cc1cccc(Cn2c(=O)n(CC3CCC(C(=O)N4CCC(C)CC4)CC3)c(=O)c3sccc32)c1 (stereo not given)	-	16µM	-	0	21µM	-
CCCCOC(=O)c1ccccc1C(=O)OCc1ccccc1	0	0	0	39.8µM!	0	0
CC(CN)CC(=O)O (stereo not given)	-	0	-	0	0	-
NC(=NCCCC(N)C(=O)O)N[N+](=O)[O-] (stereo not given)	-	0	-	0	0	-
